# PubChem BioAssay AID651813 (National Center for Advancing Translational Sciences (NCATS), 2012)
# The whole screen tested about 2,100 compounds, of which about 1,100 (52%) were called active. About 27% were inconclusive and are not listed. The set was probably picked from earlier hits. The list shows a part of the results. Values without a mark were called inactive. The call rests on the fitted dose curve; in most records, active means well fitted inhibition curve with a large enough effect; inconclusive means small, poorly fitted or top-dose-only effect; inactive means no such curve, though single readings can be large or run the other way.
# Biological target: DNA dC->dU-editing enzyme APOBEC-3G (Homo sapiens) (UniProt Q9HC16)
# Sequence (Q9HC16 whole entry, looked up): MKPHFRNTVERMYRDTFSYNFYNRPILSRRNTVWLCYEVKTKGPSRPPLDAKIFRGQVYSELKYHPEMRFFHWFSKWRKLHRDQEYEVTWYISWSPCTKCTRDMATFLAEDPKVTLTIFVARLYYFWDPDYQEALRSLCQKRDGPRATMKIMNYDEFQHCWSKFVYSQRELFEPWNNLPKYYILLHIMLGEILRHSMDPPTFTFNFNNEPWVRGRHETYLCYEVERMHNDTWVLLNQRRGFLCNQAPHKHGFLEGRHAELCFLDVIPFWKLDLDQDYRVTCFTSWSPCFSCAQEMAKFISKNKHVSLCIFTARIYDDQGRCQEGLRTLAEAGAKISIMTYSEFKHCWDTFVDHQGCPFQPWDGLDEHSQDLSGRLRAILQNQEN
# Assay: qHTS for inhibitors of Vif-A3G interactions: Cherry picks counterscreen;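 further: hits raise yellow fluorescence by blocking Vif-driven A3G-eYFP degradation; nearly all actives have a fitted effect of over 70% in size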;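 on max response: max response given as percent of control signal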
# Conditions: HeLa A3G-eYFP + Vif (tagged APOBEC3G with the HIV-1 protein that degrades it), eYFP fluorescence, 24 h
# How it was run: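 Readout is eYFP fluorescence (488 nm excitation, 500-530 nm emission) measured on Acumen Explorer after 24 h compound exposure, several concentrations, at 37 deg C. Cells: HeLa stably co-expressing Vif and C-terminally eYFP-tagged A3G; MG132 positive control.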
# Potency means the concentration at half of the fitted maximal effect.
Compound,Potency,max response
COc1cc(SC)ccc1C(=O)N1CCN(c2ccccc2OC)CC1,5.59 µM (active),
Cc1cc(/C=C2\SC(=S)N(Cc3ccco3)C2=O)c(C)n1-c1cccnc1,9.2 µM (active),
COc1ccc2cc(C(=O)C3CCCN(Cc4ccccn4)C3)ccc2c1 (stereo not given),,-1.88%
CCCN1C(=O)/C(=C\C=C2\N(CC)c3ccccc3C2(C)C)SC1=S,2.06 µM (active),
Cn1cc(/C=C/c2ccc3ccccc3n2)c2ccccc21,13 µM (active),
COc1cccc(N2CC(O)=C(c3nc4ccccc4c(=O)[nH]3)C2=N)c1,2.23 µM (active),
O=C1c2ccccc2-c2onc3c(N4CCN(C5CCCCC5)CC4)cc(NCCO)c1c23,2.59 µM (active),
CC[n+]1ccccc1/C=C/c1ccc(N(C)C)cc1,20.6 µM (active),
CN(C)c1ccc(/C=C2\NC(=S)N(Cc3ccccc3)C2=O)cc1,2.5 µM (active),
COCc1ccc(O)c2ncccc12,,15.6%
Nc1c(C(=O)Nc2ccc(F)cc2)sc2nc(-c3cccs3)cc(C(F)(F)F)c12,0.82 µM (active),
O=C(NCc1ccccc1Cl)c1cccc2c1C(=O)c1ccc(-c3ccc(OC(F)(F)F)cc3)cc1S2(=O)=O,18.4 µM (active),
Cc1cccc(NC(=O)/C=C/c2ccc([N+](=O)[O-])s2)c1,14.6 µM (active),
Cc1cc(/C=N/NC(=O)c2cc3ccccc3o2)c(C)n1C,,-4.16%
COc1ccc(OC)c(NC(=O)c2sc3nc(Cc4ccccc4)cc(C(F)(F)F)c3c2N)c1,3.66 µM (active),
O=C(COc1ccccc1-c1ccccc1)NN=C1CCCC1,,-18.6%
Cc1cc(C(F)(F)F)c(C#N)c(SCC(=O)Nc2nc3ccccc3s2)n1,18.4 µM (active),
COc1cc(OC)c(C2Nc3cccc4cccc(c34)N2)c(OC)c1,,3.06%
O=C1/C(=C/c2c[nH]c3ccccc23)CCC/C1=C\c1c[nH]c2ccccc12,20.6 µM (active),
COc1cc2c3nnc(-c4ccc(F)cc4)c-3cn(Cc3ccc(C)cc3)c2cc1OC,9.94 µM (active),
Fc1ccccc1Nc1nc2ccccc2n2nnnc12,20.6 µM (active),
COc1cc(N(C)C)c(OC)cc1/C=C/c1ccnc2ccccc12,23.1 µM (active),
COc1cc(OC)c(/C=C/c2ccnc3ccccc23)c(OC)c1,7.31 µM (active),
O=[N+]([O-])c1ccc(N/N=C/c2c[nH]c3ccccc23)c(S(=O)(=O)Nc2ccc(Cl)cc2)c1,23.1 µM (active),
Cc1[nH]c2ccccc2c1/C=N/Nc1ccc([N+](=O)[O-])cc1,8.2 µM (active),
